Screening data: PubChem BioAssay, National Center for Advancing Translational Sciences (NCATS)
The list is not random: actives were taken first. Their share in the collection is about 12%.
SARS PLP yeast: SARS-CoV PLP inhibition in yeast; S. cerevisiae expressing SARS-CoV PLpro, growth rescue; Potency, µM (series often up to 32.9 µM), inactives show at the highest dose activity, positive = growth rescue, actives largely listed as activators; 330,000 tested, 0.19% active; AID 485353; further: potency means the concentration at half of the fitted maximal effect; 0% is about no effect; nearly all actives have a fitted effect of over 55% in size
Shiga inhibitor: inhibitors of Shiga toxin in Vero cells | 290,000 tested, 9.2% active | inhibition, % at 38.7 µM | Vero cells, Shiga toxin protein synthesis inhibition reporter; in the data active means inhibition mostly above about 28%, no sharp cut-off; inactive means mostly below about 43%; further: 0% is about no effect
CHX counter: counter-screen hit for Shiga toxin inhibitors, cycloheximide. max response, %. cell reporter, cycloheximide protein synthesis inhibition counterscreen. 300,000 tested, 12% active; in the data active means max response mostly above about 13%, no sharp cut-off; inactive means mostly below about 14%; further: read at 38.3 µM for the half of the compounds with a filed dose; 0% is about no effect
NS1 function inh: inhibitors of influenza NS1 protein function | Potency, µM (series often up to 46.1 µM), for the others: at the top dose activity, positive = more growth | 270,000 tested, 0.4% active; further: potency means the concentration at half of the fitted maximal effect; actives are rising curves; nearly all actives have a fitted effect of over 50% in size
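S. cerevisiae expressing influenza A NS1, grown in glucose, washed, then diluted 1:100 into pH 6.0 -URA galactose medium with 23 nl compound. Growth recovery read as OD600; NS1-free strain serves as control.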
Numbers without * were called inactive; ? = inconclusive; / = no result given. Unless noted, the call rests on the fitted dose curve.

SMILES	SARS PLP yeast	Shiga inhibitor	CHX counter	NS1 function inh
COc1nc(Nc2ccccc2F)nc(OC)n1	2%	21	12*	-5%
c1ccc(-n2cnc3cc(NCc4ccco4)ccc32)cc1	-2%	63*	35*	2%
NNC(=O)[C@H](Cc1ccccc1)NC(=O)NCCc1ccccc1	2%	-7	-7	6%
CCOC(=O)c1nn(-c2ccc(F)cc2)c(=O)c2c(N)scc12	0%	19	19*	0%
COc1ccc(S(=O)(=O)N2CN(Cc3ccco3)c3nc4ccccc4nc32)cc1	-2%	35	13	?
CCCn1c(N)c(N(CCOC)C(=O)c2ccc(-c3ccc(Cl)cc3)o2)c(=O)[nH]c1=O	-5%	/	/	/
C/C(=N/NC(=O)c1cccc(C)c1)c1c(O)cc(C)oc1=O	-33%	61*	31*	-12%
Cn1ccnc1SCC(=O)Nc1ccc([N+](=O)[O-])cn1	-6%	-7	-3	13%
Cc1cc(=O)n2cc(-c3ccccc3)nc2[nH]1	-1%	0	22*	0%
CSc1ncccc1C(=O)Nc1ccncc1	10%	23	4	9%
COc1ccccc1OCc1csc(NC(=O)c2ccco2)n1	-1%	98*	53*	-32%
COc1ccc(NC(=O)/C=C/c2ccccc2)cn1	-30%	86*	35*	-26%
O=C(c1ccccc1F)N(Cc1ccc(F)cc1)C1CCS(=O)(=O)C1 (centres undefined)	-3%	2	1	1%
CSc1nsc(SCC(=O)Nc2nc3ccccc3s2)n1	5%	67*	30*	22%
CSc1nnc(-c2ccccc2SC)o1	2%	36	1	/
O=S1(=O)CCN2C(=N1)Sc1c2ccc2c1CCCC2	-12%	69*	25*	-64%
CCOc1cc(/C=N\NC(=O)Cc2ccccc2)ccc1OCC(=O)Nc1ccc(C)c(C)c1	1%	-21	-1	-7%
CC(C)C(=O)N1CCN(c2ccccc2NC(=O)c2ccc([N+](=O)[O-])o2)CC1	-13%	50*	27*	-9%
O=C(NCC1CCCO1)c1cc(-c2ccccc2)on1 (centres undefined)	6%	129*	40*	-9%
CCN(CC)CCC(c1cc(OC)c(OC)c(OC)c1)c1c(OC)cc(OC)c2c1OC(=O)CC2c1ccc(N(C)C)cc1 (centres undefined)	/	-12	-1	/
CC(C)(C)n1ncc2c(=O)n(Cc3cccc(Cl)c3)cnc21	-9%	46*	33*	/
Cc1cc(N2CCCCC2C)nc(-c2ccccc2O)n1 (centres undefined)	-4%	16	8	-5%
O=C(CCCc1nc2ccccc2s1)NCc1ccccc1F	2%	25	13*	1%
C/C=C/c1ccc(OCC(=O)OCc2csc(Nc3ccc(C)cc3)n2)c(OC)c1	2%	91*	44*	13%
CCN(CC)S(=O)(=O)c1ccc(C)c(NC(=O)CN2CCN(C)CC2)c1	0%	13	1	4%
SMILES	SARS PLP yeast	Shiga inhibitor	CHX counter	NS1 function inh
CC(=O)Nc1ccc(NC(=O)/C=C/c2ccccc2)cc1	0%	33*	25*	/
Cc1ccc(C(=O)N/C(=C\c2cn(-c3ccccc3)nc2-c2ccccc2)C(=O)N2CCOCC2)cc1	-1%	-6	0	25%
CCOC(=O)C1CCCN(S(=O)(=O)c2cnc(Cl)c(Br)c2)C1 (centres undefined)	3%	-9	18	9%
O=C1CC(c2ccccc2)CC(=O)N1c1ccc(C(F)(F)F)cc1	-3%	/	/	/
O=C(Nc1ccc(Cl)c(Cl)c1)c1ccco1	-10%	50*	48*	-143%
Cc1sc2nc(-c3cccs3)oc(=O)c2c1C	-1%	136*	43*	-4%
O=C(CSc1nc2nn(-c3ccccc3)c(=O)c-2c2n1CCCCC2)Nc1ccc(OC(F)F)cc1	-3%	/	/	/
Cc1cc(C)nc(S/C=C/C(=O)c2ccccc2F)n1	-1%	119*	54*	-31%
CS(=O)(=O)N1N=C(c2cccs2)CC1c1ccccc1 (centres undefined)	1%	10	13*	-1%
Cc1cc(CN(C)C(=O)c2cc(COc3ccc4ncccc4c3)on2)on1	-2%	3	6	-4%
CC1CCN(C(=O)CSc2nc3ccccc3[nH]2)CC1	1%	66*	59*	-5%
NC(=O)NCc1ccccc1Cl	-1%	-6	-3	4%
COc1cc([N+](=O)[O-])ccc1NC(=O)NCC1CCN(Cc2ccc(Cl)cc2)CC1	-1%	19	-8	4%
Cc1ccc2nc(-c3ccc4c(c3)OCCO4)cn2c1	-3%	-24	-8	-2%
CCN=c1scc(-c2ccco2)n1/N=C/c1ccc(O)cc1	-12%	69*	39*	-61%
CCN(CC)c1ccc(NC(=O)Nc2cccc(C(C)=O)c2)cc1	/	46*	20	-1%
COC(=O)C(Cc1ccccc1)NC(=O)CC(C)CC(=O)Nc1ccc(C)cc1 (centres undefined)	7%	-10	2	-4%
CC(C)(O)C#Cc1ccc(C(=O)NC(CCCNC(N)=O)C(=O)O)s1 (centres undefined)	0%	0	-3	/
CC/C(=N/NC(=O)c1ccc(Br)o1)c1ccc(Cl)cc1	4%	125*	39*	-5%
CCCC(=O)c1ccc2c(c1)OCCO2	9%	28	10	-1%
COc1cc(N)c(Cl)cc1C(=O)OCC(=O)N1CCCCCC1	-1%	/	/	/
O=C(Nc1nc(N2C(=O)c3ccccc3C2=O)n(-c2ccccc2)n1)c1ccc(F)cc1	3%	-13	10	24%
Cc1ccc(C)c(N2CCN(C(=O)CCc3nc(-c4ccccc4Cl)no3)CC2)c1	-5%	/	/	/
COC(=O)C1=C(C)OC(N)=C(C#N)C1c1cc2cc(C)ccc2nc1Cl (centres undefined)	0%	3	-2	2%
O=C(OCC(=O)N1CCCCC1)c1ccccc1SCC(=O)N1CCCCC1	0%	31	20*	/
SMILES	SARS PLP yeast	Shiga inhibitor	CHX counter	NS1 function inh
Cn1ncc(Cl)c1C(=O)N1CCN(S(=O)(=O)c2ccc(Cl)s2)CC1	3%	6	10	1%
CCCCCCOc1ccc(OCC(O)CN2C(=O)NC(C)(C)C2=O)cc1 (centres undefined)	-5%	175*	43*	10%
O=c1oc2ccc3ccccc3c2cc1-c1nnc(-c2cccs2)o1	7%	-4	25*	2%
COc1ccc2c(/C=N/Nc3ccc(C(=O)O)cc3)c[nH]c2c1	-2%	133*	47*	22%
O=C(C1CC(c2ccccc2O)=NO1)N1CCCCC1 (centres undefined)	1%	133*	48*	3%
Cc1cccc(NC(=O)Cn2nnc3ccccc32)c1	0%	136*	44*	/
CC(/C=C/c1ccco1)=N/NC(=O)OC(C)(C)C	-12%	52	23*	6%
CC(C)Cc1nc(N2CCN(C(=O)C(C)C)CC2)c(C#N)c2c1CCC2	-1%	48	54*	-50%
Cc1nc2ccc(-c3nc4ccc(N)cc4[nH]3)cc2[nH]1	-2%	-6	-1	3%
COc1ccc(CNc2cccc(C)n2)c(O)c1	2%	11	3	7%
